About 83,000 compounds went through this panel and 20% of them were active in at least one assay; those are over-represented in the sample as a whole.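 Assay: single dose, 48 h. Readout: percent growth (0 = no net growth; negative = cell death). Active: <10.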 A number with no mark means an inactive call. Activity calls are given as the source filed them.
These molecules were tested on NCI-H322M lung (assay: NCI-60 one-dose screen, 48 h (100 = growth as untreated, 0 = no growth, -100 = all killed)). Details: 10 µM unless noted.

Structure (SMILES)	growth
CN(C)C(=S)N=Nc1c(O)[nH]c2ccccc12	24.6%
NC(N)=N/N=C(/c1ccccc1)c1ccc(F)cc1	39.3%
CC(=O)c1cc2c(N)c(C(=O)Nc3cccc4ccccc34)sc2nc1C	45.4%
O=c1ccccc(-c2ccc(Br)cc2)c1O	21.1%
CCCCC(=O)OCC1OC(n2cnc3c(=S)nc[nH]c32)C(OC(=O)CCCC)C1OC(=O)CCCC (centres undefined)	36.4%
CC/C=C\C[C@H]1C/C=C2/C(=O)C=C[C@H]2C/C=C\CCCC(=O)O1	37.7%
CCNc1ncnc2c1cnn2C1CCCO1 (centres undefined)	109%
C=C1C(=O)O[C@H]2[C@H]1CC/C(COC(=O)NCCc1ccc(OC)c(OC)c1)=C\CC[C@@]1(C)O[C@@H]21	88%
O=C(Cc1ccc(/C=C/C(=O)c2ncc[nH]2)cc1)Nc1ccc(F)cc1	33.3%
Clc1ccc2c(NCCCNc3nc(-n4ccnc4)nc4ccccc34)ccnc2c1	94.7%
CCc1nc(N)nc(N)c1C#CC(C)c1ccc(-c2ccncc2)cc1Cl (centres undefined)	38.4%
Cc1cc2c3ccccc3ccc2[n+]2ccccc12	47.2%
COc1ccc(SC2c3ccc(C)cc3Oc3nc(N)c(C#N)c(N)c32)cc1 (centres undefined)	5.34% (active)
NC(=NC1C2CC3CC(C2)CC1C3)Nc1ccc(I)cc1 (centres undefined)	15.7%
CC(=O)OCCC/C(=C/c1cc2ccccc2c2ccccc12)[N+](=O)[O-]	58.2%
COc1cc(C(=O)/C=C/c2cccnc2Nc2ccc(Cl)cc2)cc(OC)c1OC	9.66% (active)
CCOc1ccc(-n2nc(C(=O)Nc3cc(OC)c(OC)c(OC)c3)nc2-c2cc(OC)c(OC)c(OC)c2)cc1	89.2%
CC(=O)Oc1ccc(Cl)cc1CN(C(C)=O)C1CCCCC1	101%
COc1cc(-c2nn(-c3ccc(Br)cc3)cc2C(=O)O)ccc1O	95.3%
COc1cc2nnc3c4cccnc4[nH]c3c2cc1OC	110%

Structure (SMILES)	growth
CCNC(=O)Oc1ccc(/C(=C(\C)c2ccc(Cl)cc2)c2ccc(OCCN(CC)CC)cc2)cc1	68.7%
CCc1nc(N)nc(N)c1C#CC(C)c1cc(-c2ccnc(C)c2)c2oc(C)nc2c1 (centres undefined)	25.3%
CC1=C(O)C(=O)C(C(C#N)(C#N)C(C#N)C#N)C1 (centres undefined)	85.8%
CN(C)c1ccc(NC(=O)c2ccc(/C=C/C(=O)c3ncc[nH]3)cc2)cc1	76.1%
CN(C)c1ccc(N=Nc2ccccn2)c(O)c1	21.9%
O=C1C=CC(=O)N1c1ccc2c(c1)Cc1cc(F)ccc1-2	93%
CCCCn1cnc2c(Sc3c([N+](=O)[O-])ncn3C)nc(N)nc21	105%
NC(CSC(c1ccccc1)(c1ccccc1)c1ccc(Cl)cc1)C(=O)O (centres undefined)	36.5%
Oc1ccc(N=Cc2ccccc2O)cc1	90.6%
Clc1ccc2c(NCCNc3nc(N4CCCCC4)nc4ccccc34)ccnc2c1	0.0479% (active)
CCN1CCN(c2nc(NCCCNc3ccnc4cc(Cl)ccc34)c3ccccc3n2)CC1	45.4%
CCOC(=O)c1sc(Nc2ccc(Cl)cc2)nc1C	53.4%
CN1C(=O)C2(SCC(C(=O)NCc3ccccc3)N2C(=O)C2CCCCC2)c2ccccc21 (centres undefined)	77.1%
CSc1ccc(-c2ccccc(=O)c2O)cc1	19.5%
CC(=O)c1cc2c(N)c(C(=O)Nc3cccc(F)c3C)sc2nc1C	95.7%
COc1ccc2c(c1)C(=O)/C(=C/c1ccccn1)CC2	99.3%
O=C(Cc1ccc(/C=C/C(=O)c2ncc[nH]2)cc1)Nc1ccccc1	67.4%
COc1cccc2c1C(=O)c1c(O)c3c(c(O)c1C2=O)C[C@](O)(C(=O)CO)C[C@H]3O[C@@H]1C[C@@H](NC(=O)CCCN(C)C2(c3ccc(F)cc3)CC3CCC2C3)[C@H](O)[C@@H](C)O1 (some centres undefined)	49.1%
COc1cccc2c1C(=O)c1c(O)c3c(c(O)c1C2=O)C[C@](O)(C(=O)CO)C[C@H]3O[C@@H]1C[C@@H](NC(=O)CCCCCN(C)C2(c3ccc(F)cc3)CC3CCC2C3)[C@H](O)[C@@H](C)O1 (some centres undefined)	53.7%

— PubChem BioAssay (NCI)
